Screens as filed in PubChem.
In the library only some 5.2% were active in any assay of this set; here they are far more common.
SKN-1 block = suppressors of acrylamide-induced Pgst-4::GFP reporter in worms, primary screen, SKN-1 inhibitor project, whole organism, uHTS, GFP/RFP fluorescence ratio, strain VP596; C. elegans VP596 Pgst-4::GFP/RFP ratio, 24 h; inhibition, % at 21.8 µM; 0.49% of 360,000 active; AID 624304, 2012;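 active = interference check ratio from 0.5 to 1.5 plus GFP to RFP signal ratio inhibition reaching or exceeding a fixed threshold, cut at about 30% in these data, passing the limit was not always enough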
NR3A LBD binder = binders of NR3A ligand-binding domain, primary screen, biophysical, differential scanning fluorimetry, uHTS; NR3A LBD differential scanning fluorimetry, Tm shift; 0% = protein alone, 100% = glycine-bound protein; Glutamate receptor ionotropic, NMDA 3A (GRIN3A) ligand-binding domain; Tm shift relative to glycine control, % at 25 µM; 2.5% of 340,000 active;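 active = melting temperature shift of at least 10% of the positive control shift, at one fixed dose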
esBAF inh = Bmi1 luciferase reporter increase in mESCs, primary screen, esBAF inhibitor project, mouse ES cells, Bmi1 luciferase knock-in, single point; reporter increase, % at 12.5 µM; 24 h; 100% = twice the neutral-well signal; AID 602393, 2012; 2% of 350,000 active; in the data active = activation above about 40%;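 also: a rise in the Bmi1 reporter signal indicates esBAF inhibition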
SMARCA2 act = SMARCA2 (BRM) function activators, primary screen, cell-based, luminescence, high throughput | MG213 cells, MMTV-luciferase reporter, dexamethasone, overnight | activation, % at 9.1 µM | 1% of 370,000 active | AID 652017, 2013; in the data active = activation above about 7.8%
NadD inh = inhibitors of S. aureus NadD, primary screen, biochemical, colorimetric, uHTS; Nicotinate-nucleotide adenylyltransferase NadD (Staphylococcus aureus N315); purified NadD enzyme, colorimetric absorbance read-out; inhibition, % at 20 µM; 0.78% of 360,000 active; AID 602399, 2012; in the data active = inhibition above about 26%
Vif inh = HIV Vif self-association inhibitors, primary screen, imaging, HEK293T, single point; inhibition, % at 7.49 µM; 0.35% of 340,000 active; HEK293T cells, Vif self-association by quenched fluorescence, 24 h; AID 602346, 2012; in the data active = inhibition above about 50%, passing the limit was not always enough
NadD conf = inhibitors of S. aureus NadD, confirmation, biochemical, colorimetric, single concentration. shares compounds with NadD inh. purified S. aureus NadD, colorimetric enzyme assay. inhibition, % at 20 µM. 13% of 2,000 active. AID 624309, 2012; in the data active = inhibition mostly above about 42%, no sharp cut-off; inactive = mostly below about 42%
Large screens that a line does not name were inactive (follow-up assays come after a bar, where shown).

CC(=O)C(=Cc1ccc(C(=O)O)cc1)C(C)=O	none (no result: esBAF inh)
CCCCn1c(NC(=O)c2ccccc2)c(C#N)c2nc3ccccc3nc21	NadD inh 33, Vif inh 52 | NadD conf inactive
O=C(O)c1cccc(NC(=S)NC(NC(=O)c2ccccc2[N+](=O)[O-])C(Cl)(Cl)Cl)c1 (stereo unspecified)	none (no result: esBAF inh)
CCCNC(=O)N[C@H]1C=C[C@H](CC(=O)NC2CCCCC2)O[C@H]1CO	none (no result: SKN-1 block, NR3A LBD binder, SMARCA2 act, NadD inh, Vif inh)
O=C(Nc1cccc(S(=O)(=O)N2CCCCC2)c1)c1c2c(nc3ccccc13)CCN(Cc1ccccc1)C2	NadD inh 30 (no result: esBAF inh) | NadD conf inactive
CC1(C)CC(=O)C2=C(C1)c1c(ccc3ccccc13)NC2c1ccc(Br)o1 (stereo unspecified)	NadD inh 37 | NadD conf inactive
C[C@@H]1CN([C@H](C)CO)C(=O)c2ccccc2-c2ccccc2CO[C@H]1CN(C)C(=O)[C@H](C)c1ccccc1	none (no result: SKN-1 block, NR3A LBD binder, SMARCA2 act, NadD inh, Vif inh)
C[C@H]1CN([C@@H](C)CO)C(=O)c2cc(Br)cnc2O[C@H]1CN(C)C(=O)c1ccccc1	none (no result: SKN-1 block, NR3A LBD binder, SMARCA2 act, NadD inh, Vif inh)
Cc1ccccc1S(=O)(=O)/N=C(/Nc1c(C)n(C)n(-c2ccccc2)c1=O)c1ccccc1	none
CCOc1ccc(CCN2C(=S)N([C@@H](Cc3ccccc3)CN3CCC[C@@H]3CN3C(=S)NC[C@@H]3Cc3ccc(O)cc3)C[C@@H]2CC(C)C)cc1	NadD inh 31 (no result: NR3A LBD binder) | NadD conf inactive
COc1ccc(-c2csc(NC(=O)CSc3nc(C)nc4sc(C(=O)O)c(C)c34)n2)cc1	NadD inh 30.2 | NadD conf inactive
CCCCn1cnc2c(SCCc3ccccc3)nc(N)nc21	none (no result: esBAF inh)
Cc1ccccc1N1CC(C(=O)Nc2nnc(SCC(=O)Nc3nccs3)s2)CC1=O (stereo unspecified)	NadD inh 40.4 (no result: esBAF inh) | NadD conf inactive
Oc1ccc(C[C@H]2CNC(=S)N2CC2CCCN2C[C@H](Cc2ccccc2)N2C[C@H](Cc3ccc(O)cc3)N(CC3CCCCC3)C2=S)cc1 (stereo partly specified)	NadD inh 53 (no result: NR3A LBD binder) | NadD conf inactive
CCOc1cc(/C=C2\N=C(SCC)SC2=O)cc([N+](=O)[O-])c1OC(C)=O	NadD inh 30 | NadD conf inactive
O=C(Nc1ccc(-c2csc(Nc3ccccc3)n2)cc1)c1cc([N+](=O)[O-])cc(C(F)(F)F)c1	NR3A LBD binder 24.2, NadD inh 32.1 | NadD conf inactive
O=C(Nc1ccc2nc(-c3ccco3)c(-c3ccco3)nc2c1)N1CCN(c2ccccn2)CC1	NadD inh 48.8 (no result: esBAF inh) | NadD conf 49.0
CO[C@@H]1CN(C)C(=O)c2cc(NC(=O)Cc3ccccc3)ccc2OC[C@H](C)N(C(C)=O)C[C@@H]1C	none (no result: SKN-1 block, NR3A LBD binder, SMARCA2 act, NadD inh, Vif inh)
COc1cccc(CNc2ccc(S(N)(=O)=O)cc2)c1OCc1ccccc1F	none (no result: esBAF inh)
S=c1[nH]nc(-c2cc(-c3ccccc3)n[nH]2)n1/N=C/C=C/c1ccccc1	NadD inh 33 | NadD conf inactive
COc1ccc2c(c1)[nH]c1c(=O)n(CCN(C)C)cnc12	none
O=[N+]([O-])c1ccc(N/N=C/c2sc(N3CCOCC3)nc2-c2ccccc2)c(S(=O)(=O)Nc2ccc(Cl)cc2)c1	NR3A LBD binder 21, NadD inh 58 (no result: esBAF inh) | NadD conf inactive
Cc1noc(C)c1NC(=O)N(C)C[C@H]1Oc2ccc(N(C)C)cc2CC(=O)N([C@H](C)CO)C[C@@H]1C	none (no result: SKN-1 block, NR3A LBD binder, SMARCA2 act, NadD inh, Vif inh)
N#Cc1c(NC(=O)CSc2nnc(-c3ccco3)n2-c2ccccc2)sc2c1CCC2	NadD inh 40.8 | NadD conf inactive
O=C(/C=C/c1ccco1)Nc1ccc(-c2nc3ccccc3[nH]2)cc1	NR3A LBD binder 30.1, NadD inh 33.5 (no result: esBAF inh) | NadD conf inactive
CCOc1ccc(CCN2C(=S)N([C@@H](Cc3ccc(O)cc3)CN3CCC[C@@H]3CN3C(=S)NC[C@@H]3CC(C)C)C[C@@H]2Cc2ccc(O)cc2)cc1	NadD inh 48, Vif inh inconclusive (no result: NR3A LBD binder) | NadD conf inactive
COc1ccc(S(=O)(=O)N(C)C[C@@H]2OCCCC[C@@H](C)Oc3ccc(NC(=O)Nc4ccc(C(F)(F)F)cc4)cc3C(=O)N([C@@H](C)CO)C[C@@H]2C)cc1	none (no result: SKN-1 block, NR3A LBD binder, SMARCA2 act, NadD inh, Vif inh)
O=C(CNc1cccc2ccccc12)N/N=C/c1ccc(OC(=O)/C=C/c2ccco2)cc1	NadD inh 40 | NadD conf inactive
C[C@H](O)C#Cc1cnc2c(c1)C(=O)N([C@@H](C)CO)C[C@@H](C)[C@@H](CN(C)C(=O)Nc1ccc(F)cc1)O2	none (no result: SKN-1 block, NR3A LBD binder, SMARCA2 act, NadD inh, Vif inh)
CO[C@H]1CN(C)C(=O)c2cc(NS(C)(=O)=O)ccc2OC[C@@H](C)N(C(=O)CC2CC2)C[C@@H]1C	none (no result: SKN-1 block, NR3A LBD binder, SMARCA2 act, NadD inh, Vif inh)
C[C@H](CO)N1C[C@H](C)[C@H](CN(C)Cc2ccccc2)OCCCC[C@H](C)Oc2ccc(NC(=O)Nc3ccc(C(F)(F)F)cc3)cc2C1=O	none (no result: SKN-1 block, NR3A LBD binder, SMARCA2 act, NadD inh, Vif inh)
Cn1cccc1/C=C1\SC(=S)N(NC(=O)c2ccccc2O)C1=O	none (no result: esBAF inh)
C[C@H](CO)N1C[C@H](C)[C@H](CN(C)Cc2ccc(Oc3ccccc3)cc2)Oc2ccc(NC(=O)CCCN(C)C)cc2C1=O	none (no result: SKN-1 block, NR3A LBD binder, SMARCA2 act, NadD inh, Vif inh)
CCCC(=O)c1cc2c(cc1NC(=O)c1cccs1)OCCO2	none (no result: Vif inh)
Cc1cc2nc(-c3ccc(SCC(=O)Nc4ccc(S(=O)(=O)NC5CC5)cc4)nc3)[nH]c2cc1C	NR3A LBD binder 31.9, NadD inh 40.3 (no result: esBAF inh, Vif inh) | NadD conf inactive
CC1(C)CC(=O)C(C=NCC2CCN(C(=O)Cc3ccccc3)CC2)=C(O)C1	NadD inh 35.9 | NadD conf inactive
O=C(CN1CCN(c2ncc(C(F)(F)F)cc2Cl)CC1)N1CCN(c2ncc(C(F)(F)F)cc2Cl)CC1	none (no result: esBAF inh)
O=C1C(C=Nc2ccccc2O)=C(O)c2ccccc21	Vif inh inconclusive
